Measured values as given in PubChem BioAssay (EPA / NIEHS).
The source made the active and inactive calls. How the source made its calls: active means hit-call score of the fitted dose curve at least 0.9, where 1 is the maximum; inactive means score below 0.9.

Key:
Conditions in all cases: mRNA level, 48 h; actives raise or lower the signal
[1] = read-out: Pro-epidermal growth factor (Homo sapiens) (UniProt P01133); experiment: LTEA_HepaRG_EGF: Life Technologies and Expression Analysis (LTEA) Assay for Epidermal growth factor (EGF) using HepaRG (AID 2283489)
In short: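 EGF expression changes in human HepaRG cells are scored by bidirectional fitting relative to 0.5% DMSO controls. Chemicals are tested at eight half-log concentrations up to 100 uM for 48 h in serum-free induction medium.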

[2] = read-out: Early growth response protein 1 (EGR1) transcription factor, EGR1 (gene 1958); experiment: LTEA_HepaRG_EGR1: Life Technologies and Expression Analysis (LTEA) Assay for Early growth response protein 1 (EGR1) transcription factor using HepaRG (AID 2283490)
In short: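 Differentiated human HepaRG cells in serum-free induction medium were exposed in duplicate for 48 h to eight concentrations (top 100 uM, half-log steps) in 0.5% DMSO. EGR1 mRNA was quantified by qRT-PCR, normalized to ACTB, GAPDH and POLR2A, and fitted bidirectionally versus DMSO.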

[3] = read-out: Fatty Acid-Binding Protein 1 (FABP1), FABP1 (gene 2168); experiment: LTEA_HepaRG_FABP1: Life Technologies and Expression Analysis (LTEA) Assay for Fatty Acid-Binding Protein 1 (FABP1) using HepaRG (AID 2283494)
In short: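 Differentiated human HepaRG cells were exposed in duplicate for 48 h in serum-free induction medium to 8-point half-log concentration series topping at 100 uM in 0.5% DMSO. FABP1 mRNA measured by TaqMan qRT-PCR, normalized to ACTB/GAPDH/POLR2A; bidirectional fit versus DMSO.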

[4] = read-out: Glutathione S-Transferase (GSTA2), GSTA2 (gene 2939); experiment: LTEA_HepaRG_GSTA2: Life Technologies and Expression Analysis (LTEA) Assay for Glutathione S-Transferase (GSTA2) using HepaRG (AID 2283497)
In short: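 Human HepaRG cells, plated 48 h, then exposed in serum-free induction medium for 48 h to eight half-log concentrations up to 100 uM in 0.5% DMSO, duplicate. GSTA2 mRNA by qRT-PCR, normalized to ACTB/GAPDH/POLR2A; bidirectional fit versus DMSO.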

[5] = read-out: Cytochrome P450 3A7 (Homo sapiens) (UniProt P24462); experiment: LTEA_HepaRG_CYP3A7: Life Technologies and Expression Analysis (LTEA) Assay for CYP3A7 using HepaRG (AID 2283492)
In short: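 Cells were thawed, plated, cultured 48 h, then treated for a further 48 h with chemicals (eight-point half-log series from 100 uM, 0.5% DMSO). RNA was isolated and CYP3A7 expression quantified by qRT-PCR normalised to ACTB, GAPDH and POLR2A.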

[6] = read-out: CYP3A5 (gene 1577); experiment: LTEA_HepaRG_CYP3A5: Life Technologies and Expression Analysis (LTEA) Assay for CYP3A5 using HepaRG (AID 2283493)
In short: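 Differentiated HepaRG cells in serum-free induction medium were dosed 48 h with test chemicals (8-point half-log series, top 100 uM, 0.5% DMSO, duplicate). CYP3A5 mRNA measured by qRT-PCR, normalized to ACTB, GAPDH, POLR2A; bidirectional fit versus DMSO.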

[7] = read-out: Cytochrome P450 4A22 (Homo sapiens) (UniProt Q5TCH4); experiment: LTEA_HepaRG_CYP4A22: Life Technologies and Expression Analysis (LTEA) Assay for Cytochrome P450 4A22 (CYP4A22) using HepaRG (AID 2283495)
In short: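 Cryopreserved HepaRG cells, plated and cultured 48 h, then switched to serum-free induction medium and treated 48 h (duplicates, up to 100 uM, half-log steps, 0.5% DMSO). Expression change of CYP4A22 was fitted bidirectionally against vehicle.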

[8] = read-out: Cytochrome P450 7A1 (Homo sapiens) (UniProt P22680); experiment: LTEA_HepaRG_CYP7A1: Life Technologies and Expression Analysis (LTEA) Assay for Cytochrome P450 7A1 (CYP7A1) using HepaRG (AID 2283496)
In short: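 Gene expression endpoint in human HepaRG liver cells treated for 48 h with test chemicals (up to 100 uM, 0.5% DMSO). Values come from bidirectional concentration-response fitting versus DMSO.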

[9] = read-out: Glutamate-cysteine ligase catalytic (GCLC), GCLC (gene 2729); experiment: LTEA_HepaRG_GCLC: Life Technologies and Expression Analysis (LTEA) Assay for Glutamate-cysteine ligase catalytic (GCLC) using HepaRG (AID 2283498)
In short: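 Differentiated human HepaRG cells, plated 48 h then switched to serum-free induction medium, were exposed in duplicate for 48 h to 8 half-log concentrations topping at 100 uM in 0.5% DMSO. GCLC mRNA was quantified by qRT-PCR against ACTB, GAPDH and POLR2A.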

Measured: AC50

Chain of Cytochrome P450 3A7 (Homo sapiens) (P24462 whole entry, looked up): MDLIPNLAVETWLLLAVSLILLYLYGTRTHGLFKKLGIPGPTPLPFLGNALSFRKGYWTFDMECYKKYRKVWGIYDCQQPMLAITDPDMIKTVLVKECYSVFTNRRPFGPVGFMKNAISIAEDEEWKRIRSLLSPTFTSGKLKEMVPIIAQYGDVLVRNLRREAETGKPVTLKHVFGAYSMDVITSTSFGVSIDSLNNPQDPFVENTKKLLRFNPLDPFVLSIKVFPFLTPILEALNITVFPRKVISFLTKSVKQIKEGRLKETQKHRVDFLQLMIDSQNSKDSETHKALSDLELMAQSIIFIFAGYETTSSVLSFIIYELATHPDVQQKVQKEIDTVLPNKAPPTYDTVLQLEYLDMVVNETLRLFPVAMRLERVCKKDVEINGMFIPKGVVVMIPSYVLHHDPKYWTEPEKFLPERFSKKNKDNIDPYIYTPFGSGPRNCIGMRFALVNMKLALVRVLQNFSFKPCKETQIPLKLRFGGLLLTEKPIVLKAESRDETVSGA

Cc1ccc(O)cc1C
inactive: [1] | [2] | [3] | [4]

OCC1CO1 (centres undefined)
inactive: [1] | [2] | [5] | [6] | [3] | [7] | [8] | [4]

O=P(Oc1ccccc1)(Oc1ccccc1)Oc1ccccc1
inactive: [1] | [2] | [3] | [7] | [8] | [4]
active: [5] 12.6 µM

O=C(O)C(Cl)Cl
inactive: [1] | [2] | [5] | [6] | [3] | [7] | [8] | [4]

O=[N+]([O-])c1ccccc1
inactive: [2] | [5] | [6] | [3] | [4]

COCCOCCO
inactive: [1] | [2] | [6] | [3] | [7] | [8] | [4] | [9]

Nc1ccc2ccccc2c1
inactive: [1] | [2] | [5] | [6] | [7] | [8] | [4]
active: [3] 18.9 µM

CCOP(=S)(Oc1ccc([N+](=O)[O-])cc1)c1ccccc1 (centres undefined)
inactive: [2] | [7] | [8] | [4]
active: [1] 21.4 µM | [5] 2.87 µM | [3] 12.7 µM

CSC(C)(C)C=NO
inactive: [1] | [2] | [5] | [6] | [3] | [7] | [8] | [4]

CN(C)C(=O)Cl
inactive: [1] | [2] | [5] | [6] | [3] | [7] | [8] | [4]

c1ccc(OP(Oc2ccccc2)Oc2ccccc2)cc1
inactive: [1] | [2] | [5] | [6] | [3] | [7] | [8] | [4]
